Results on nine sequences are retold here after publication PMC11006913.

What all share (assay): PBM; 200 nM protein, PBS
Common to all, as to conditions: dsDNA, one strand shown

The target of assay [1] is SHOX (Homo sapiens, UniProt O15266 103-189).
Assay [2] has as its target CRX (Homo sapiens, UniProt O43186 26-111).
In assay [3] the target is CRX (Homo sapiens, UniProt O43186 26-111, E42D).
Assay [4] concerns the target MSX2 (Homo sapiens, UniProt P35548 130-214, R199I).
Assay [5] concerns the target SHOX (Homo sapiens, UniProt O15266 103-189, R173C).
In assay [6] the target is MSX2 (Homo sapiens, UniProt P35548 130-214).
In assay [7] the target is MSX2 (Homo sapiens, UniProt P35548 130-214, F161Y).
Assay [8] concerns the target CRX (Homo sapiens, UniProt O43186 26-111, R41L).
Assay [9] concerns the target HOXD13 (Homo sapiens, UniProt P35453 263-343, T313R).
In assay [10] the target is HOXD13 (Homo sapiens, UniProt P35453 263-343).
Assay [11] concerns the target HOXD13 (Homo sapiens, UniProt P35453 263-343, T313A).
The target in assay [12] is HOXC9 (Homo sapiens, UniProt P31274 178-260, K195R).
Assay [13] addresses HOXC9 (Homo sapiens, UniProt P31274 178-260).
For assay [14], the target named is HOXC9 (Homo sapiens, UniProt P31274 178-260, R193K).
In assay [15] the target is HOXC9 (Homo sapiens, UniProt P31274 178-260, R222W).
Assay [16] has as its target HOXB9 (Homo sapiens, UniProt P17482 171-250, T197M).
Assay [17] deals with HOXC10 (Homo sapiens, UniProt Q9NYD6 254-340).
Assay [18] deals with HOXB9 (Homo sapiens, UniProt P17482 171-250).
The target in assay [19] is HOXC10 (Homo sapiens, UniProt Q9NYD6 254-340, K271E).
In assay [20] the target is HOXB9 (Homo sapiens, UniProt P17482 171-250, R186Q).
Assay [21] concerns the target HOXA4 (Homo sapiens, UniProt Q00056 201-287, W262R).
In assay [22] the target is HOXA4 (Homo sapiens, UniProt Q00056 201-287).
Assay [23] deals with HOXA4 (Homo sapiens, UniProt Q00056 201-287, W262F).
Another assay concerns the target PITX2 (Homo sapiens, UniProt Q99697 72-157).

CRX (Homo sapiens, UniProt O43186 26-111), sequence (O43186 26-111): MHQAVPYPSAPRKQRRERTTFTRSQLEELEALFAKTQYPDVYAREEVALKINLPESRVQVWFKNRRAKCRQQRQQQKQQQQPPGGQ
SHOX (Homo sapiens, UniProt O15266 103-189), sequence (O15266 103-189): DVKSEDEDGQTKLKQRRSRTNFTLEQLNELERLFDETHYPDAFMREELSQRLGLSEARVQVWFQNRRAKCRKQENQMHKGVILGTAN
CRX (Homo sapiens, UniProt O43186 26-111, E42D), sequence (O43186 26-111 E42D): as the sequence (O43186 26-111) above, with E17D counted along it
CRX (Homo sapiens, UniProt O43186 26-111, R41L), sequence (O43186 26-111 R41L): as the sequence (O43186 26-111) above, with R16L counted along it
SHOX (Homo sapiens, UniProt O15266 103-189, R173C), sequence (O15266 103-189 R173C): as the sequence (O15266 103-189) above, with R71C counted along it
MSX2 (Homo sapiens, UniProt P35548 130-214, R199I), sequence (P35548 130-214 R199I): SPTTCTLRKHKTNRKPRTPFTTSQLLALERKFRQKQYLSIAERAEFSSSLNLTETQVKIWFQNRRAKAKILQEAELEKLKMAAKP
MSX2 (Homo sapiens, UniProt P35548 130-214, F161Y), sequence (P35548 130-214 F161Y): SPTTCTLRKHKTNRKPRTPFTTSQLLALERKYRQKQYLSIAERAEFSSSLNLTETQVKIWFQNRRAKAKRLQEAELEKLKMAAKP
HOXB9 (Homo sapiens, UniProt P17482 171-250), sequence (P17482 171-250): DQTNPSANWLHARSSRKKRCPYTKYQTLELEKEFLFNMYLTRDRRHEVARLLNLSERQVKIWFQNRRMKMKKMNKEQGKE
HOXC10 (Homo sapiens, UniProt Q9NYD6 254-340), sequence (Q9NYD6 254-340): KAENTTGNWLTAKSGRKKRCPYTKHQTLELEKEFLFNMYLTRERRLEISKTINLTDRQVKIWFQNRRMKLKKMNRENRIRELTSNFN
HOXD13 (Homo sapiens, UniProt P35453 263-343, T313R), sequence (P35453 263-343 T313R): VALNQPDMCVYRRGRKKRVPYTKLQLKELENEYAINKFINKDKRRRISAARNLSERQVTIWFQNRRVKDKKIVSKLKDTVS
HOXB9 (Homo sapiens, UniProt P17482 171-250, R186Q), sequence (P17482 171-250 R186Q): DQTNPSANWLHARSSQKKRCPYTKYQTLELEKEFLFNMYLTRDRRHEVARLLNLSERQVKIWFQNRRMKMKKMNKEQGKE
MSX2 (Homo sapiens, UniProt P35548 130-214), sequence (P35548 130-214): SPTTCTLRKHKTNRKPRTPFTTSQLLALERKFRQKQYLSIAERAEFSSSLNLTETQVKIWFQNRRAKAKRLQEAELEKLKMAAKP
HOXD13 (Homo sapiens, UniProt P35453 263-343, T313A), sequence (P35453 263-343 T313A): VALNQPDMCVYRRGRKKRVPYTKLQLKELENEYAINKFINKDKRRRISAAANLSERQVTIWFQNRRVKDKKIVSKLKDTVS
HOXC9 (Homo sapiens, UniProt P31274 178-260, R222W), sequence (P31274 178-260 R222W): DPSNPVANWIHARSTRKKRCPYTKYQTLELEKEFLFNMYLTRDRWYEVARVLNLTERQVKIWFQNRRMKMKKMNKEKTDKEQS
HOXA4 (Homo sapiens, UniProt Q00056 201-287, W262F), sequence (Q00056 201-287 W262F): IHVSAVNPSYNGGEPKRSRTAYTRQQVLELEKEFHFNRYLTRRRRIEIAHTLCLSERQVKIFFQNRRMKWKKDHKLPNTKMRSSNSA
HOXC9 (Homo sapiens, UniProt P31274 178-260, K195R), sequence (P31274 178-260 K195R): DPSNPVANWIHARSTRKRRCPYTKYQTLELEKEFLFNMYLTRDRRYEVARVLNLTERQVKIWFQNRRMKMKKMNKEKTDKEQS
HOXA4 (Homo sapiens, UniProt Q00056 201-287), sequence (Q00056 201-287): as the sequence (Q00056 201-287 W262F) above, with F62W counted along it
HOXC9 (Homo sapiens, UniProt P31274 178-260, R193K), sequence (P31274 178-260 R193K): as the sequence (P31274 178-260 R222W) above, with R16K, W45R counted along it
HOXA4 (Homo sapiens, UniProt Q00056 201-287, W262R), sequence (Q00056 201-287 W262R): as the sequence (Q00056 201-287 W262F) above, with F62R counted along it
HOXC10 (Homo sapiens, UniProt Q9NYD6 254-340, K271E), sequence (Q9NYD6 254-340 K271E): as the sequence (Q9NYD6 254-340) above, with K18E counted along it
HOXB9 (Homo sapiens, UniProt P17482 171-250, T197M), sequence (P17482 171-250 T197M): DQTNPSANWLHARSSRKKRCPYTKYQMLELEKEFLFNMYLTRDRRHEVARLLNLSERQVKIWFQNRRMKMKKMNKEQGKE
HOXD13 (Homo sapiens, UniProt P35453 263-343), sequence (P35453 263-343): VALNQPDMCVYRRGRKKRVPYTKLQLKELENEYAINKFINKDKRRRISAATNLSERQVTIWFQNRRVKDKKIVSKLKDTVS
HOXC9 (Homo sapiens, UniProt P31274 178-260), sequence (P31274 178-260): as the sequence (P31274 178-260 R222W) above, with W45R counted along it

For CCTGCCTC, the binding signal in the assay with SHOX [1] is 7.13 upbm affinity estimate (log intensity, higher = more binding, comparable within an allelic series); with CRX [2], 8.19 upbm affinity estimate (log intensity, higher = more binding, comparable within an allelic series); in the assay with CRX [3], 8.2 upbm affinity estimate (log intensity, higher = more binding, comparable within an allelic series); in the assay with MSX2 [4], 9.6 upbm affinity estimate (log intensity, higher = more binding, comparable within an allelic series); with SHOX [5] it was 7.13 upbm affinity estimate (log intensity, higher = more binding, comparable within an allelic series); with MSX2 [6], 9.51 upbm affinity estimate (log intensity, higher = more binding, comparable within an allelic series). The binding signal in the assay with MSX2 [7] is 9.51 upbm affinity estimate (log intensity, higher = more binding, comparable within an allelic series); in the assay with CRX [8] it was 8.18 upbm affinity estimate (log intensity, higher = more binding, comparable within an allelic series).
Turning to ATTATGCC, the binding signal in the assay with SHOX [1] is 9.49 upbm affinity estimate (log intensity, higher = more binding, comparable within an allelic series).
In the case of GGCGGGCA, the binding signal with SHOX [1] was 7.13 upbm affinity estimate (log intensity, higher = more binding, comparable within an allelic series); in the assay with CRX [2], 8.31 upbm affinity estimate (log intensity, higher = more binding, comparable within an allelic series); in the assay with CRX [3], 8.21 upbm affinity estimate (log intensity, higher = more binding, comparable within an allelic series); with HOXD13 [9], 9.46 upbm affinity estimate (log intensity, higher = more binding, comparable within an allelic series); with SHOX [5], 7.15 upbm affinity estimate (log intensity, higher = more binding, comparable within an allelic series); with HOXD13 [10], 9.45 upbm affinity estimate (log intensity, higher = more binding, comparable within an allelic series). The binding signal with HOXD13 [11] is 9.59 upbm affinity estimate (log intensity, higher = more binding, comparable within an allelic series); with CRX [8], 8.39 upbm affinity estimate (log intensity, higher = more binding, comparable within an allelic series).
As to CCCCCGGG, the binding signal with SHOX [1] is 6.93 upbm affinity estimate (log intensity, higher = more binding, comparable within an allelic series); with HOXC9 [12], 9.28 upbm affinity estimate (log intensity, higher = more binding, comparable within an allelic series); with HOXC9 [13] it was 9.39 upbm affinity estimate (log intensity, higher = more binding, comparable within an allelic series); in the assay with SHOX [5], 6.97 upbm affinity estimate (log intensity, higher = more binding, comparable within an allelic series); with HOXC9 [14], 9.25 upbm affinity estimate (log intensity, higher = more binding, comparable within an allelic series); in the assay with HOXC9 [15] it was 9.53 upbm affinity estimate (log intensity, higher = more binding, comparable within an allelic series).
For CGCTGACC, the binding signal is 7.27 upbm affinity estimate (log intensity, higher = more binding, comparable within an allelic series) with SHOX [1]; 8.61 upbm affinity estimate (log intensity, higher = more binding, comparable within an allelic series) in the assay with HOXB9 [16]; 10.1 upbm affinity estimate (log intensity, higher = more binding, comparable within an allelic series) with HOXC10 [17]; 8.64 upbm affinity estimate (log intensity, higher = more binding, comparable within an allelic series) with HOXB9 [18]; 7.24 upbm affinity estimate (log intensity, higher = more binding, comparable within an allelic series) with SHOX [5]; 10.1 upbm affinity estimate (log intensity, higher = more binding, comparable within an allelic series) with HOXC10 [19]. Moreover, the binding signal with HOXB9 [20] is 8.66 upbm affinity estimate (log intensity, higher = more binding, comparable within an allelic series).
For ATTATCCA, the binding signal with SHOX [1] was 9.69 upbm affinity estimate (log intensity, higher = more binding, comparable within an allelic series).
As for AATCGTGT, in the assay with SHOX [1], the binding signal is 8.39 upbm affinity estimate (log intensity, higher = more binding, comparable within an allelic series).
For the sequence AATAACGC, the binding signal was 8.74 upbm affinity estimate (log intensity, higher = more binding, comparable within an allelic series) with SHOX [1]; 10.2 upbm affinity estimate (log intensity, higher = more binding, comparable within an allelic series) in the assay with HOXA4 [21]; 11.2 upbm affinity estimate (log intensity, higher = more binding, comparable within an allelic series) with HOXA4 [22]; 10.4 upbm affinity estimate (log intensity, higher = more binding, comparable within an allelic series) with HOXA4 [23].
With CGGATTAG, the binding signal was 8.9 upbm affinity estimate (log intensity, higher = more binding, comparable within an allelic series) in the assay with SHOX [1]; 13.6 upbm affinity estimate (log intensity, higher = more binding, comparable within an allelic series) with CRX [2]; 13.7 upbm affinity estimate (log intensity, higher = more binding, comparable within an allelic series) in the assay with CRX [3]; 13.2 upbm affinity estimate (log intensity, higher = more binding, comparable within an allelic series) with PITX2; 13.4 upbm affinity estimate (log intensity, higher = more binding, comparable within an allelic series) with CRX [8].
